# Data taken from PubChem BioAssay (NCI).
# Compounds without any hit were thinned out: in the full panel of roughly 83,000, 20% have a hit.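 96-well plates, one dose, 48 hours. Percent growth reported; active if below 10.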 Unmarked numbers belong to inactive results. The source made the active and inactive calls.
# Key:
# Assay in all cases: NCI-60 one-dose screen, 48 h (100 = growth as untreated, 0 = no growth, -100 = all killed)
# [1] = test system: HCT-15 colon; conditions: 10 µM unless noted
# [2] = test system: HT29 colon; conditions: 10 µM unless noted
# [3] = test system: SNB-75 CNS; conditions: 10 µM unless noted
# [4] = test system: SNB-19 CNS; conditions: 10 µM unless noted
# [5] = test system: U251 CNS; conditions: 10 µM unless noted
# [6] = test system: PC-3 prostate; conditions: 10 µM unless noted
# [7] = test system: SK-MEL-5 melanoma; conditions: 10 µM unless noted
# [8] = test system: UACC-62 melanoma; conditions: 10 µM unless noted
# [9] = test system: LOX IMVI melanoma; conditions: 10 µM unless noted
# [10] = test system: SK-MEL-28 melanoma; conditions: 10 µM unless noted
# [11] = test system: SK-MEL-2 melanoma; conditions: 10 µM unless noted
# [12] = test system: EKVX NSCLC; conditions: 10 µM unless noted
# [13] = test system: SN12C renal; conditions: 10 µM unless noted
# [14] = test system: UO-31 renal; conditions: 10 µM unless noted
# [15] = test system: ACHN renal; conditions: 10 µM unless noted
# [16] = test system: A498 renal; conditions: 10 µM unless noted
# [17] = test system: CCRF-CEM leukemia; conditions: 10 µM unless noted
# [18] = test system: MOLT-4 leukemia; conditions: 10 µM unless noted
# [19] = test system: CAKI-1 renal; conditions: 10 µM
# [20] = test system: TK-10 renal; conditions: 10 µM unless noted
Compound,growth [1],growth [2],growth [3],growth [4],growth [5],growth [6],growth [7],growth [8],growth [9],growth [10],growth [11],growth [12],growth [13],growth [14],growth [15],growth [16],growth [17],growth [18],growth [19],growth [20]
COC(=O)c1oc2c(C(C)=O)c(OCCCN(C)C)ccc2c1C,99.6%,69.1%,91.3%,103%,99.5%,88.9%,103%,98.8%,95%,110%,106%,187%,109%,75.3%,107%,125%,-13.6% (active),85.8%,–,–
CC(C)(C)OC(=O)NCc1cccc(N=C=S)c1,38.9%,37.6%,40.7%,77.1%,58.3%,51.2%,49.2%,14.2%,24.4%,23.1%,41.9%,71.6%,69.6%,49.2%,61.5%,-11.6% (active),3.13% (active),-24.6% (active),–,–
COc1ccc(CNc2nc3ccccc3c3c(=O)c4ccccc4sc23)cc1OC,90.2%,73%,21.8%,86.5%,79.8%,72.9%,78%,68.8%,82.7%,93.3%,102%,84.3%,82.5%,85%,40.2%,64.2%,84.8%,86.6%,–,–
CC[C@H]1[C@@H]2C=C[C@@H]3[C@H]4C/C=C\C(=O)NCCC[C@@H]5NC(=O)/C(=C(O)/C=C/[C@@H]4C[C@@H]3[C@H]2C[C@H]1C)C5=O,-29.4% (active),14.4%,-85.6% (active),-40.6% (active),46.5%,-35.3% (active),-70.4% (active),72.6%,-84.8% (active),60.9%,46%,15.3%,-66.1% (active),-78.2% (active),–,-18.4% (active),-17% (active),–,-41.3% (active),–
Nc1ncnc2c1c(-c1ccc(Oc3ccccc3)cc1)nn2C[C@H]1SSC[C@H]1O,26.6%,-59.1% (active),3.26% (active),45.9%,21.1%,50.7%,-92.5% (active),-48.8% (active),-57.7% (active),-16.3% (active),-75.1% (active),6.97% (active),20.7%,-3.37% (active),10.3%,18.9%,11.1%,-2.47% (active),–,–
O=C(Nc1ccc(-n2ccc3c(NC(=O)c4ccccc4)nccc32)cc1)Nc1ccc(Cl)c(Cl)c1,-50.8% (active),-42.8% (active),-7.26% (active),-40.2% (active),-79.6% (active),23.9%,-97.9% (active),-46.4% (active),-72.4% (active),18.2%,-42.4% (active),39.5%,10.7%,-61.4% (active),–,68.2%,-34.6% (active),9.08% (active),-57.7% (active),–
c1ccc(-c2nc3sc(C(c4ccccc4)c4ccccc4)nn3c2-c2ccccc2)cc1,87.9%,94.9%,85%,109%,102%,78.7%,109%,89%,89.4%,102%,81.3%,89.8%,93.8%,90.8%,97.5%,87.6%,100%,107%,–,–
O=c1c2ccccc2sc2c(N3CCCC3)nc3ccccc3c12,94%,92.3%,86.6%,95.9%,98.5%,83.4%,92.6%,79%,85.9%,120%,127%,103%,91.3%,97%,98.6%,73%,92.1%,102%,–,–
O=C(Nc1ccc(-n2ccc3c(NC(=O)c4ccccc4)nccc32)cc1)c1cccc(C(F)(F)F)c1,14.1%,2.7% (active),43.9%,37.4%,17.7%,40.4%,16.5%,35.4%,6.29% (active),48.1%,46.1%,52.7%,39.8%,23.7%,–,39%,22.1%,18.6%,19.4%,–
O=C(Nc1cccc(-n2ccc3c(NC(=O)c4ccccc4)nccc32)c1)Nc1ccc(Cl)c(C(F)(F)F)c1,10.6%,-38.9% (active),54.7%,24.8%,9.27% (active),20.4%,-35.5% (active),20.9%,11.8%,44.5%,-5.89% (active),32.8%,19.2%,27.8%,–,-3.31% (active),4.74% (active),12.8%,7.43% (active),–
O=c1c2ccccc2sc2c(NCCN3CCOCC3)nc3ccccc3c12,27.1%,8.68% (active),42.8%,79.3%,42.3%,43.2%,54.8%,33.3%,5.67% (active),69.4%,102%,70.9%,59.4%,47.6%,43.5%,43.7%,36.3%,37%,–,–
C[C@H]1C=C(C[C@@H](O)CCCCCCCCCC[C@@H](O)[C@H]2CCC(=O)O2)C(=O)O1,108%,109%,115%,96.7%,99.5%,89.4%,95.9%,92.2%,90.5%,124%,80.2%,91%,117%,82%,96.8%,163%,78.5%,112%,–,–
COc1cc(Nc2ncccc2C(=O)Nc2nc3ccc(F)cc3s2)cc(OC)c1OC,76.2%,79.1%,73.5%,89%,58.5%,39.2%,63.9%,24.4%,57.3%,84%,75.3%,22%,63.2%,–,79.9%,62.2%,29.7%,74.5%,18.4%,114%
COc1cc(-c2nc3ccccc3s2)ccc1OCc1nc2n(n1)S(=O)(=O)c1ccccc1N2c1ccccc1,99.2%,104%,103%,105%,98.1%,96.7%,84.2%,97.8%,93.2%,110%,98.5%,95.4%,108%,–,107%,100%,112%,80.5%,–,121%
C=C1C(=O)O[C@H]2[C@H]1CC/C(CNC(=O)/C1=C/CC[C@@]3(C)O[C@H]3[C@H]3OC(=O)C(=C)[C@@H]3CC1)=C\CC[C@@]1(C)O[C@@H]21,93.7%,95.4%,86.3%,97.6%,94.2%,99%,97.2%,85.1%,88.2%,96.2%,88.7%,86.2%,96.7%,95.5%,–,94.6%,42.6%,93.5%,–,–
CN1C(=O)C2(SCC(C(=O)NCC(=O)OC(C)(C)C)N2C(=O)C2CCCCC2)c2ccccc21 (stereo not given),96.6%,87.6%,80.4%,99.2%,92%,94.6%,98.2%,91.8%,94.9%,103%,86.9%,96.6%,99.2%,–,99.8%,83.5%,96.3%,92.6%,–,103%
CN1CCN(CC(=O)N(C)c2ccc(N=C(c3ccccc3)c3c(O)[nH]c4ccc(C#N)cc34)cc2)CC1,64.7%,10.7%,3.45% (active),61.1%,35.8%,36.4%,25.8%,68.1%,13.2%,53%,16.4%,63.4%,26.4%,–,48.4%,27%,15.8%,8.12% (active),20.2%,–
